The values that follow come from PubChem BioAssay (NCI).

“And” between values parts separate entries of the source, which are not always exact repeats. Identical values can stand only once. About 83,000 compounds went through this panel and 20% of them were active in at least one assay; those are over-represented in the sample as a whole.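 Results are percent growth after 48 hours of single-concentration exposure. 100 means growth as in untreated cells, lower positive values show inhibition; negative values down to -100 show cell death.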 A number with no mark means an inactive call. The source made the active and inactive calls.

This test concerns BT-549 breast. The test is described as follows: NCI-60 one-dose screen, 48 h (100 = growth as untreated, 0 = no growth, -100 = all killed). As to conditions: 10 µM unless noted. The method, then: Growth inhibition of the BT-549 human tumor cell line is measured as a screen for anti-cancer activity. Cells are grown in 96 well plates and exposed to the test compound for 48 hours. Compounds are tested at a single concentration, which is 10^-5 M for most compounds. The reported endpoint is percent growth (GI% or GIPRCNT), where numbers from 0 - 100% represent growth inhibition, and numbers from -100% - 0 represent cell death. For example, a value of 40 represents 60% growth inhibition. A value of 0 means no net growth occurred over the course of the experiment. A value of -40 indicates 40% of cells at the beginning of the experiment died by the end of the experiment. A value of -100 means all cells are dead at the end of the experiment.
NCI-60 Human Tumor Cell Lines Screen was performed using the standard one-dose NCI protocol, which is described in more detail at https://dtp.cancer.gov/discovery_development/nci-60/default.htm.
Compounds with GIPRCNT values below 10 were considered active. Activity score was based on GIPRCNT using the following formula: […]
Score is 0 for GIPRCNT values of 100 or above, 50 for GIPRCNT values of 0, and 100 for GIPRCNT values of -100.
On to `CN1CCN(c2ccc3c4c(cccc24)C(=O)N(c2cccc(-c4nn(-c5ccccc5)cc4-c4nc5ccccc5s4)c2)C3=O)CC1`, for which the growth is 97.1%.

As to `C/C(=N\Nc1ccc(C(=O)O)cc1)c1cnn(-c2cc(=O)[nH]c3ccc(C)cc23)c1C`, the growth is 88.4%.

`COc1cc(/C=N/NC(=O)c2ccc(OCc3nc4ccc(Cl)cc4[nH]3)cc2)cc(OC)c1OC`: the growth is 22.9%.

On to `CN1C(=O)/C(=C\C(=O)c2cc3ccccc3oc2=O)c2ccccc21`, for which the growth is 27.8%.

Consider `CN(C)c1ccc(/C=C/c2n(Cc3ccc4ccccc4c3)c3ccccc3[n+]2Cc2ccc3ccccc3c2)cc1`, for which the growth was -87.1% (active).

Take `COc1ccc(C(=O)c2c(N)c(C#N)cn2-c2ccc([N+](=O)[O-])cc2)cc1`: the growth is 113%.

For `COc1ccc2[nH]c(=O)c(CSc3ccccc3Nc3nccc(-c4ccc5c(c4)OCO5)n3)cc2c1`, the growth is 67.3%.

Take `C=CC(=O)Nc1ccc(C(=O)/C=C/c2ccc(N(C)C)cc2)c(O)c1`: the growth is -45.7% (active).

Regarding `COc1ccc(N=Nc2c(N)nn3c(-c4cc5ccccc5oc4=O)ccnc23)cc1`, the growth was 29.5%.

For the molecule `CCC1(OC(=O)c2ccccc2SSCCOC(=O)CCCCC2SCC3NC(=O)NC32)C(=O)OCc2c1cc1n(c2=O)Cc2cc3ccccc3nc2-1` (stereo not given), the growth was 49.4%.

As for `CC(=O)Nc1cccc(-n2c(COc3ccc(I)cc3)nc3ccccc32)c1`, the growth is 96.9% and 110%.

In the case of `COc1cc(C2CC(c3ccc(Cl)cc3)=Nc3c(N)nc(N)nc3N2)ccc1Oc1nc(Nc2ccc(F)cc2)nc(N(C)C)n1` (stereo not given), the growth is 62.4%.

With `O=C(Nc1nc2ccc([N+](=O)[O-])cc2s1)Nc1ccc(Cl)cc1Cl`, the growth is 65.3%.

As to `Cc1ccc(/C=C/C(=O)c2ccc(S(=O)(=O)NCCNc3nc(N(C)C)nc(N4CCOCC4)n3)cc2)cc1`, the growth is 97.3%.

For `COc1cc(C2CC(c3ccc(S(=O)(=O)NCCNc4nc(N(C)C)nc(N5CCOCC5)n4)cc3)=Nc3c(N)nc(N)nc3N2)cc(OC)c1OC` (stereo not given), the growth was 95.2%.

As to `N#Cc1cc(-c2ccnc(Nc3ccc(N4CCN(C5COC5)CC4)cc3)n2)ccc1N1CCCC1`, the growth was 34.1%.

`CC(C)(C)OC(=O)N1CCC2(CC1)Oc1ccccc1[C@H]1CC(c3ccc(Br)cc3)=NN12`: the growth was 78.5%.

In the case of `Cn1cc(-c2cc(N)n3nc(-c4c[nH]c5ccccc45)cc3n2)c2ccccc21`, the growth is -92.5% (active).

`C[C@H](NC(=O)c1ccc2c(-c3ccc(C(F)(F)F)cc3)cccc2c1)c1ccccn1`: the growth is 54.3%.

For the molecule `C/C(=N\Nc1ccc(S(N)(=O)=O)cc1)c1cnn(-c2cc(=O)[nH]c3ccc(Br)cc23)c1C`, the growth was 37.7%.

As for `C#CCN(C)CCCOc1ccc(N(C)C(=O)c2cc(C(C)C)c(O)cc2O)cc1Cl`, the growth is 9.45% (active).

For the molecule `CC(=O)c1ccc2c(N)c(C(=O)Nc3ccc(C(F)(F)F)cc3)sc2n1`, the growth is 43.4%.

In the case of `COc1ccc(-c2cc(C(=O)N=Nc3c(O)[nH]c4ccc(Cl)cc34)c3ccccc3n2)cc1OC`, the growth is 113%.

For the molecule `COc1c(F)ccc(C(=O)Nc2ccc3nc(NC(=O)C4CCCN(S(=O)(=O)c5ccc(C(C)(C)C)cc5)C4)sc3c2)c1F` (stereo not given), the growth was 60.4%.

Take `COc1sc(/C=N/NC(=O)c2[nH]c3ccc(Br)cc3c2-c2ccccc2)cc1Cl`: the growth is -35.2% (active).

Turning to `Cn1cc(Nc2ncnc(-c3ccc(N4CCCC4)c(C#N)c3)n2)cn1`, the growth was 76.1%.

As to `O=C(NN1C(=O)/C(=C/C=C/c2ccc([N+](=O)[O-])o2)SC1=S)c1ccncc1`, the growth was -91.7% (active).

Regarding `COc1ccc(-c2cc(-c3cc(OC)c(OC)c(OC)c3)[nH]c(=O)c2C#N)cc1`, the growth was 70.5%.

For `CC(=O)Nc1ccc(S(=O)(=O)Nc2ccc(-c3ccc4c(c3)NC(=O)/C4=C\c3ccc[nH]3)cc2)cc1`, the growth was 42.6%.

For `c1n[nH]cc1-c1nc2ccc3[nH]ncc3c2c2c1CC1(CC2)COC1`, the growth is -7.9% (active).

As to `O=C(NC(=S)N1CCN(c2ncnc3c2cnn3-c2ccccc2)CC1)c1ccc(Br)cc1`, the growth was 65.1%.

With `COc1ccc(NC(=O)Cn2c(/C=C/c3ccc([N+](=O)[O-])cc3)nc3ccccc3c2=O)cc1`, the growth is 106%.

Regarding `CCCCNc1ccc2c3c(cccc13)C(=O)N(NCC(O)COc1ccc3c(C)cc(=O)oc3c1)C2=O` (stereo not given), the growth is 95.8%.

In the case of `C=CCSc1nnc(-c2c(C)nc3sccn23)o1`, the growth is 65.2%.

On to `CN1CCN(CCS(=O)(=O)Nc2cc(-c3ccc4ncnc(Nc5ccc(F)c(Cl)c5)c4c3)cnc2Cl)CC1`, for which the growth was -53% (active).

For the molecule `N#C/C(=C/c1ccc([N+](=O)[O-])cc1)c1nnc(NC(=O)c2ccc(-n3c(=O)[nH]c4ccccc4c3=O)cc2)s1`, the growth is 107%.

As for `O=C(COc1ccc(/C=C2/C(=O)Nc3ccc(Cl)cc32)cc1)Nc1ccc(Br)cc1`, the growth is -34.2% (active).

For the molecule `O=C1Nc2cc(-c3ccc(NS(=O)(=O)c4ccc(F)c(Cl)c4)cc3)ccc2/C1=C/c1ccc[nH]1`, the growth is 19.7%.

`O=C(Nc1ccc(-c2ccc3c(c2)NC(=O)/C3=C\c2ccc[nH]2)cc1)Nc1ccc(Cl)c(Cl)c1`: the growth is 40.5%.

For `N#CC1=C(c2ccco2)Nc2c(c(-c3ccccc3)nn2-c2ccccc2)C12C(=O)Nc1ccc(Br)cc12` (stereo not given), the growth was 70.4%.
